# Data as given in the supplement of paper PMC8728848.
# Shown is part of a subset that was picked to be rich in the strongest signals.
# B1: rCnSL-proB (Clitocybe nebularis) (protein)
# chain: PTFSPIFALLAFLPFGTLASLLPQTQLVFRINPNLPGPNDVFVGYRGTNNVVGAIYERDGIKDTPMNNGADAELGPGSYITDDLFTAQIFASGSAGNNPGTTATVCKIYADGVQWRGAPKGYLPVLYFGNGQAAEQTRQTYLQGLDIPGTAIRFANLAKTPNQGPTAPRQMVVPSGGLQTLLKASCFPANHAALPQVLSYFNVRAALPPGWNIRTGPEFPNWTN
# Assays:
# Assay in all cases: glycan array binding signal (z-score within array); higher = stronger binding
# Conditions in all cases: glycan notation: IUPAC condensed, linker removed
# [1] = target: Fuc(a1-2)Gal(b1-3)GlcNAc6S
# In short: (§1)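 The Consortium for Functional Glycomics database supplied 3228 glycan arrays, of which those lacking an available protein sequence were dropped. The binding signal, a within-array Z-score, was averaged across arrays of the same protein sequence and across linkers. Negative scores can be read as non-binding.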
# [2] = target: Fuc(a1-2)Gal(b1-3)[Fuc(a1-4)]GlcNAc(b1-2)Man(a1-3)[Fuc(a1-2)Gal(b1-3)[Fuc(a1-4)]GlcNAc(b1-2)Man(a1-3)]Man(b1-4)GlcNAc(b1-4)GlcNAc
# In short: as §1
# [3] = target: Fuc(a1-2)Gal(b1-4)[Fuc(a1-3)]GlcNAc(b1-3)GalNAc
# In short: as §1
# [4] = target: Fuc(a1-2)[Gal(a1-3)]Gal(b1-3)GlcNAc(b1-2)Man(a1-3)[Fuc(a1-2)[Gal(a1-3)]Gal(b1-3)GlcNAc(b1-2)Man(a1-6)]Man(b1-4)GlcNAc(b1-4)[Fuc(a1-6)]GlcNAc
# In short: as §1
# [5] = target: Fuc(a1-2)[Gal(a1-3)]Gal(b1-4)GlcNAc
# In short: as §1
# [6] = target: Fuc(a1-2)[GalNAc(a1-3)]Gal(b1-3)GlcNAc(b1-2)Man(a1-3)[Fuc(a1-2)[GalNAc(a1-3)]Gal(b1-3)GlcNAc(b1-2)Man(a1-6)]Man(b1-4)GlcNAc(b1-4)[Fuc(a1-6)]GlcNAc
# In short: as §1
# [7] = target: Fuc(a1-2)[GalNAc(a1-3)]Gal(b1-4)GlcNAc(b1-2)Man(a1-3)[Fuc(a1-2)[GalNAc(a1-3)]Gal(b1-4)GlcNAc(b1-2)Man(a1-6)]Man(b1-4)GlcNAc(b1-4)GlcNAc
# In short: as §1
# [8] = target: Fuc(a1-2)[GalNAc(a1-3)]Gal(b1-4)[Fuc(a1-3)]GlcNAc
# In short: as §1
# [9] = target: Fuc(a1-3)[Gal(b1-4)]GlcNAc(b1-2)Man
# In short: as §1
# [10] = target: Fuc(a1-3)[Gal(b1-4)]GlcNAc(b1-6)[Gal(b1-3)GlcNAc(b1-3)]Gal(b1-4)Glc
# In short: as §1
# [11] = target: Gal(a1-3)Gal(b1-3)GlcNAc(b1-2)Man(a1-3)[Gal(a1-3)Gal(b1-3)GlcNAc(b1-2)Man(a1-6)]Man(b1-4)GlcNAc(b1-4)GlcNAc
# In short: as §1
# [12] = target: Gal(b1-3)GlcNAc(b1-2)Man(a1-3)[Gal(b1-3)GlcNAc(b1-2)Man(a1-6)]Man(b1-4)GlcNAc(b1-4)[Fuc(a1-6)]GlcNAc
# In short: as §1
# [13] = target: Gal(b1-3)GlcNAc(b1-3)Gal(b1-4)GlcNAc(b1-2)Man(a1-3)[Gal(b1-3)GlcNAc(b1-3)Gal(b1-4)GlcNAc(b1-2)Man(a1-6)]Man(b1-4)GlcNAc(b1-4)GlcNAc
# In short: as §1
# [14] = target: Gal(b1-3)GlcNAc(b1-6)[Gal(b1-3)]GalNAc
# In short: as §1
# [15] = target: Gal(b1-3)[Neu5Ac(a2-6)]GalNAc
# In short: as §1
# Gal(b1-4)Glc6S = target: Gal(b1-4)Glc6S
# In short: as §1
# [16] = target: Gal(b1-4)GlcNAc(b1-2)[Gal(b1-4)GlcNAc(b1-4)]Man(a1-3)[Gal(b1-4)GlcNAc(b1-2)[Gal(b1-4)GlcNAc(b1-6)]Man(a1-6)]Man(b1-4)GlcNAc(b1-4)GlcNAc
# In short: as §1
# [17] = target: Gal(b1-4)GlcNAc(b1-2)[Gal(b1-4)GlcNAc(b1-6)]Man(a1-6)[Gal(b1-4)GlcNAc(b1-2)Man(a1-3)]Man(b1-4)GlcNAc(b1-4)[Fuc(a1-6)]GlcNAc
# In short: as §1
# [18] = target: Gal(b1-4)GlcNAc(b1-3)Gal(b1-4)GlcNAc(b1-2)Man(a1-3)[Gal(b1-4)GlcNAc(b1-3)Gal(b1-4)GlcNAc(b1-2)Man(a1-6)]Man(b1-4)GlcNAc(b1-4)GlcNAc
# In short: as §1
# [19] = target: Gal(b1-4)GlcNAc(b1-3)Gal(b1-4)GlcNAc(b1-3)Gal(b1-4)GlcNAc(b1-2)Man(a1-3)[Gal(b1-4)GlcNAc(b1-3)Gal(b1-4)GlcNAc(b1-3)Gal(b1-4)GlcNAc(b1-2)Man(a1-6)]Man(b1-4)GlcNAc(b1-4)GlcNAc
# In short: as §1
# [20] = target: Gal(b1-4)GlcNAc(b1-3)Gal(b1-4)GlcNAc(b1-3)Gal(b1-4)GlcNAc(b1-2)Man(a1-3)[Gal(b1-4)GlcNAc(b1-3)Gal(b1-4)GlcNAc(b1-3)Gal(b1-4)GlcNAc(b1-2)Man(a1-6)]Man(b1-4)GlcNAc(b1-4)[Fuc(a1-6)]GlcNAc
# In short: as §1
# [21] = target: Gal(b1-4)GlcNAc(b1-3)Gal(b1-4)GlcNAc(b1-3)Gal(b1-4)GlcNAc(b1-3)Gal(b1-4)GlcNAc(b1-2)Man(a1-3)[Gal(b1-4)GlcNAc(b1-3)Gal(b1-4)GlcNAc(b1-3)Gal(b1-4)GlcNAc(b1-3)Gal(b1-4)GlcNAc(b1-2)Man(a1-6)]Man(b1-4)GlcNAc(b1-4)[Fuc(a1-6)]GlcNAc
# In short: as §1
# [22] = target: Gal(b1-4)GlcNAc(b1-3)Gal(b1-4)GlcNAc(b1-3)Gal(b1-4)GlcNAc(b1-3)Gal(b1-4)GlcNAc(b1-3)Gal(b1-4)GlcNAc(b1-2)Man(a1-3)[Gal(b1-4)GlcNAc(b1-3)Gal(b1-4)GlcNAc(b1-3)Gal(b1-4)GlcNAc(b1-3)Gal(b1-4)GlcNAc(b1-3)Gal(b1-4)GlcNAc(b1-2)Man(a1-6)]Man(b1-4)GlcNAc(b1-4)[Fuc(a1-6)]GlcNAc
# In short: as §1
# [23] = target: Gal(b1-4)GlcNAc(b1-3)Gal(b1-4)GlcNAc(b1-3)[Gal(b1-4)GlcNAc(b1-3)Gal(b1-4)GlcNAc(b1-6)]GalNAc
# In short: as §1
# [24] = target: Gal(b1-4)GlcNAc(b1-3)[Gal(b1-4)GlcNAc(b1-6)]Gal(b1-4)GlcNAc
# In short: as §1
# [25] = target: Gal3S(b1-4)[Fuc(a1-3)]Glc6S
# In short: as §1
# [26] = target: GalNAc(b1-4)GlcNAc(b1-2)Man(a1-3)[GalNAc(b1-4)GlcNAc(b1-2)Man(a1-6)]Man(b1-4)GlcNAc(b1-4)GlcNAc
# In short: as §1
# [27] = target: GlcNAc(a1-4)Gal(b1-4)GlcNAc
# In short: as §1
# [28] = target: GlcNAc(b1-2)[GlcNAc(b1-4)]Man(a1-3)[GlcNAc(b1-2)Man(a1-6)]Man(b1-4)GlcNAc(b1-4)GlcNAc
# In short: as §1
# [29] = target: GlcNAc(b1-3)Gal(b1-4)GlcNAc(b1-3)Gal(b1-4)GlcNAc(b1-3)Gal(b1-4)GlcNAc(b1-3)Gal(b1-4)GlcNAc(b1-2)[GlcNAc(b1-3)Gal(b1-4)GlcNAc(b1-3)Gal(b1-4)GlcNAc(b1-3)Gal(b1-4)GlcNAc(b1-3)Gal(b1-4)GlcNAc(b1-6)]Man(a1-6)[GlcNAc(b1-3)Gal(b1-4)GlcNAc(b1-3)Gal(b1-4)GlcNAc(b1-3)Gal(b1-4)GlcNAc(b1-3)Gal(b1-4)GlcNAc(b1-2)Man(a1-3)]Man(b1-4)GlcNAc(b1-4)[Fuc(a1-6)]GlcNAc
# In short: as §1
# GlcNAc(b1-3)GalNAc = target: GlcNAc(b1-3)GalNAc
# In short: as §1
# [30] = target: GlcNAc(b1-3)[GlcNAc(b1-4)][GlcNAc(b1-6)]GlcNAc
# In short: as §1
# [31] = target: GlcNAc(b1-3)[GlcNAc(b1-6)]GalNAc
# In short: as §1
# Kdn(a2-3)Gal(b1-4)Glc = target: Kdn(a2-3)Gal(b1-4)Glc
# In short: as §1
# MurNAc(b1-4)GlcNAc = target: MurNAc(b1-4)GlcNAc
# In short: as §1
# [32] = target: Neu5Ac(a2-3)Gal(b1-3)GalNAc
# In short: as §1
# [33] = target: Neu5Ac(a2-3)Gal(b1-3)GalNAc(b1-4)[Neu5Ac(a2-3)]Gal(b1-4)Glc
# In short: as §1
# [34] = target: Neu5Ac(a2-3)Gal(b1-3)GlcNAc(b1-2)Man(a1-3)[Neu5Ac(a2-3)Gal(b1-3)GlcNAc(b1-2)Man(a1-6)]Man(b1-4)GlcNAc(b1-4)GlcNAc
# In short: as §1
# [35] = target: Neu5Ac(a2-3)Gal(b1-3)GlcNAc(b1-2)[Neu5Ac(a2-3)Gal(b1-3)GlcNAc(b1-4)]Man(a1-6)[Neu5Ac(a2-3)Gal(b1-3)GlcNAc(b1-2)Man(a1-3)]Man(b1-4)GlcNAc(b1-4)GlcNAc
# In short: as §1
# [36] = target: Neu5Ac(a2-3)Gal(b1-3)GlcNAc6S
# In short: as §1
# [37] = target: Neu5Ac(a2-3)Gal(b1-3)[Fuc(a1-4)]GlcNAc
# In short: as §1
# [38] = target: Neu5Ac(a2-3)Gal(b1-3)[Fuc(a1-4)]GlcNAc(b1-3)Gal(b1-4)[Fuc(a1-3)]GlcNAc
# In short: as §1
# [39] = target: Neu5Ac(a2-3)Gal(b1-4)GlcNAc(b1-3)Gal(b1-4)GlcNAc(b1-3)Gal(b1-4)GlcNAc(b1-2)Man(a1-3)[Neu5Ac(a2-3)Gal(b1-4)GlcNAc(b1-3)Gal(b1-4)GlcNAc(b1-3)Gal(b1-4)GlcNAc(b1-2)Man(a1-6)]GalNAc
# In short: as §1
# [40] = target: Neu5Ac(a2-3)Gal(b1-4)GlcNAc(b1-6)[Neu5Ac(a2-3)Gal(b1-3)]GalNAc
# In short: as §1
# [41] = target: Neu5Ac(a2-6)Gal(b1-4)GlcNAc(b1-2)Man
# In short: as §1
# [42] = target: Neu5Ac(a2-6)Gal(b1-4)GlcNAc(b1-2)Man(a1-3)[Neu5Ac(a2-6)Gal(b1-4)GlcNAc(b1-2)Man(a1-6)]Man(b1-4)GlcNAc(b1-4)[Fuc(a1-6)]GlcNAc
# In short: as §1
# [43] = target: Neu5Ac(a2-6)GlcNAc(b1-4)GlcNAc
# In short: as §1
# [44] = target: Neu5Ac(a2-8)Neu5Ac(a2-8)Neu5Ac
# In short: as §1
# [45] = target: Neu5Ac9Ac(a2-3)Gal(b1-3)GlcNAc
# In short: as §1
binder,measurement,setting,value
B1,glycan array binding signal (z-score),[1],-0.282
same,glycan array binding signal (z-score),[2],3.69
same,glycan array binding signal (z-score),[3],0.251
same,glycan array binding signal (z-score),[4],0.259
same,glycan array binding signal (z-score),[5],-0.77
same,glycan array binding signal (z-score),[6],3.9
same,glycan array binding signal (z-score),[7],-0.08
same,glycan array binding signal (z-score),[8],-0.654
same,glycan array binding signal (z-score),[9],-0.565
same,glycan array binding signal (z-score),[10],-0.826
same,glycan array binding signal (z-score),[11],-0.093
same,glycan array binding signal (z-score),[12],-0.42
same,glycan array binding signal (z-score),[13],3.58
same,glycan array binding signal (z-score),[14],-0.511
same,glycan array binding signal (z-score),[15],0.089
same,glycan array binding signal (z-score),Gal(b1-4)Glc6S,-0.06
same,glycan array binding signal (z-score),[16],3.51
same,glycan array binding signal (z-score),[17],4.49
same,glycan array binding signal (z-score),[18],6.35
same,glycan array binding signal (z-score),[19],4.18
same,glycan array binding signal (z-score),[20],1.76
same,glycan array binding signal (z-score),[21],2.28
same,glycan array binding signal (z-score),[22],0.375
same,glycan array binding signal (z-score),[23],4.08
same,glycan array binding signal (z-score),[24],-0.283
same,glycan array binding signal (z-score),[25],0.549
same,glycan array binding signal (z-score),[26],3.38
same,glycan array binding signal (z-score),[27],-0.308
same,glycan array binding signal (z-score),[28],-0.133
same,glycan array binding signal (z-score),[29],0.742
same,glycan array binding signal (z-score),GlcNAc(b1-3)GalNAc,-0.757
same,glycan array binding signal (z-score),[30],-0.62
same,glycan array binding signal (z-score),[31],-0.668
same,glycan array binding signal (z-score),Kdn(a2-3)Gal(b1-4)Glc,-1.27
same,glycan array binding signal (z-score),MurNAc(b1-4)GlcNAc,-0.477
same,glycan array binding signal (z-score),[32],-0.437
same,glycan array binding signal (z-score),[33],-0.343
same,glycan array binding signal (z-score),[34],3.69
same,glycan array binding signal (z-score),[35],0.146
same,glycan array binding signal (z-score),[36],0.395
same,glycan array binding signal (z-score),[37],-0.555
same,glycan array binding signal (z-score),[38],0.025
same,glycan array binding signal (z-score),[39],4.43
same,glycan array binding signal (z-score),[40],-0.239
same,glycan array binding signal (z-score),[41],0.328
same,glycan array binding signal (z-score),[42],0.037
same,glycan array binding signal (z-score),[43],-0.255
same,glycan array binding signal (z-score),[44],-0.203
same,glycan array binding signal (z-score),[45],-0.873
